Reference: PubChem BioAssay AID577 (University of Pittsburgh Molecular Library Screening Center, 2007)
In all, about 65,000 compounds went through this assay and about 120 (0.18%) were called active. The list comes from a sample in which actives are over-represented; it also holds similar structures and randomly drawn compounds. A number with no mark means an inactive call. Cut-off read from the data, not from the text of the source: active = z-score below about -3; inactive = the rest.

Target: Genome polyprotein (West Nile virus) (UniProt P06935)
Assay: West Nile NS2B-NS3 proteinase blockers – biochemical, fluorogenic substrate, primary screen (AID 577)
Details: WNV NS2B-NS3 protease, fluorogenic substrate Ex360/Em465; hits give low values

Chain of Genome polyprotein (West Nile virus) (P06935 1371-1501 limits assumed): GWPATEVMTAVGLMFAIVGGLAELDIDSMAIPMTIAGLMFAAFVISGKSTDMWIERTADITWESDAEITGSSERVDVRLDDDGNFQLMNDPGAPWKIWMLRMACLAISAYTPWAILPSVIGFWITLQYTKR
Chain of Genome polyprotein (West Nile virus) (P06935 1502-1679 limits assumed): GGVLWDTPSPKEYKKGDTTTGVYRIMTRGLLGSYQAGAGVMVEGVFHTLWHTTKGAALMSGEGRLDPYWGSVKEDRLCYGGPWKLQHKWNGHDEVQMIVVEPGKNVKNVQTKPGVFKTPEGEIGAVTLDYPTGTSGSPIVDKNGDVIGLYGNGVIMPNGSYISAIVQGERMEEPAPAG

Row | Compound | z-score
1 | CCOC(=O)c1cnc(-n2nc(C)cc2C)nc1-n1nc(C)cc1C | 0.5
2 | O=C(NCc1ccco1)c1ccc(CS(=O)(=O)Cc2ccc(F)cc2)o1 | -0.19
3 | Cc1ccc(OCC(=O)Nc2ccc(-c3nnc(-c4ccco4)o3)cc2)cc1 | -3.16 (active)
4 | O=C(CSC1=Nc2ccccc2C2=NC(c3ccccc3)C(=O)N12)NCC1CCCO1 (centres undefined) | -0.94
5 | CS(=O)(=O)c1ccc2nc(NC(=O)C3CCCCC3)sc2c1 | -0.5
6 | CCCCOC(=O)NCN1C(=O)C2C3C=CC(C3)C2C1=O (centres undefined) | 0.28
7 | COc1ccc(NC(=O)CN(C)S(=O)(=O)c2ccccc2)cc1OC | -0.74
8 | O=S(=O)(NCc1ccccn1)c1ccc(F)cc1 | -0.56
9 | c1ccc(-c2cn3cccnc3n2)cc1 | 1.38
10 | c1ccc(-c2nnc3n2NC(c2ccc4c(c2)OCO4)S3)cc1 (centres undefined) | -0.39
11 | CCN(CC(=O)NC(C)C)C(=O)CCNC(=O)c1ccc(Cl)cc1 | -3.81 (active)
12 | CCOc1ccc(NC(=O)Nc2cc(C)on2)cc1 | 0.95
13 | Cc1ccc(-n2c(Cc3cccs3)nnc2SCC(=O)OC(C)C)cc1 | -0.91
14 | C=CCn1c(COc2cccc3cccnc23)nnc1SCC(=O)OC | -1.04
15 | Cc1ccccc1N1CC(c2nc3ccccc3[nH]2)CC1=O (centres undefined) | 1.22
16 | O=C1Nc2ccccc2C12Nc1ccccc1S2 (centres undefined) | -0.84
17 | Cc1c(C(=O)Nc2ccccc2Cl)oc2ccc(S(=O)(=O)N3CCC4(CC3)OCCO4)cc12 | -1.64
18 | Cn1c(=O)c2c(ncn2CC(=O)N2CCN(c3ccccc3)CC2)n(C)c1=O | 0.25
19 | CCOC(=O)N1CCN(C(=O)CN(C2CCCCC2)S(C)(=O)=O)CC1 | -1.44
20 | CSc1sc(C)cc1C1C(C#N)=C(N)N(c2cccnc2)C2=C1C(=O)CCC2 (centres undefined) | 0.7
21 | CCCn1c(=O)c2[nH]c(C3CCCC3)nc2n(CCC)c1=O | 0.05
22 | CC(C)(C)c1ccc(C(=O)NCCC(=O)NCc2ccco2)cc1 | 0.25
23 | CC1Cc2ccccc2N1C(=O)CSc1nc2ccccc2o1 (centres undefined) | -0.42
24 | O=C(NCc1cccnc1)c1ccc(CS(=O)(=O)c2ccc(Br)cc2)o1 | -0.48
25 | Cc1nn(Cc2ccccc2)c(Cl)c1C(=O)OC1CCOC1=O (centres undefined) | 0.09

Row | Compound | z-score
26 | Cc1cc2cc(CN(Cc3cccs3)Cc3nnnn3CC3CCCO3)c(=O)[nH]c2cc1C (centres undefined) | -0.04
27 | CCNC(=O)N1CCNC(=O)C1CC(=O)Nc1ccc(C(=O)OCC)cc1 (centres undefined) | -0.78
28 | CNC(=O)n1ccc(C(=O)N2CCCCC2)n1 | 1.25
29 | COc1ccc(C)c2sc(=NC(=O)c3ccc(C#N)cc3)n(C)c12 | 0.36
30 | Clc1ccc(C=NC23CN4CN(CN(C4)C2)C3)cc1 | 1.48
31 | CSCCC(NC(=O)C1CCC(C)CC1)C(=O)NCc1ccco1 (centres undefined) | 0.29
32 | Cc1c(C(=O)NCC2CCCO2)sc2nc(-c3ccccc3)cn12 (centres undefined) | 0.86
33 | CCOC(=O)C1CCCN(C(=O)CN(c2ccc(OC)cc2)S(=O)(=O)c2c(C)noc2C)C1 (centres undefined) | -0.04
34 | O=C(Cn1cnc2c(nnn2-c2ccccc2)c1=O)N1CCC(Cc2ccccc2)CC1 | 2.2
35 | CC1CSc2nnc(CCc3ccccc3)n21 (centres undefined) | -0.75
36 | COc1ccccc1N=C1SC(C)CN1C(=O)C1CCC1 (centres undefined) | -0.3
37 | COc1ccc(CCN=C2SCC(=O)N2C)cc1OC | -0.84
38 | COC(=O)c1cc(NC2c3ccccc3C(=O)N2c2ccc(Cl)cn2)cc(C(=O)OC)c1 (centres undefined) | -0.39
39 | COc1ccc(OC)c(S(=O)(=O)Nc2ccccc2F)c1 | 0.89
40 | CC1Cc2ccccc2N1C(=O)CSc1nnc(-c2ccc(S(=O)(=O)N3CCCCC3)cc2)o1 (centres undefined) | 0.94
41 | O=S(=O)(CCc1nc2ccccc2o1)c1ccc(Cl)cc1 | 0.84
42 | O=C(NC1CCCCC1)N1CCc2[nH]c3ccccc3c2C1 | 0.65
43 | O=C1CCC(Cc2ccccc2)N1 (centres undefined) | 0.78
44 | CCOc1ccccc1Oc1cn[nH]c1-c1ccc(OC)cc1O | -0.64
45 | COc1ccc(CCNS(=O)(=O)c2ccc(F)cc2)cc1OC | -0.37
46 | COC(=O)c1ccccc1NC(=O)CSc1ccccn1 | -0.33
47 | C[C@H](NC(=O)NCCc1ccccc1)C(=O)O | 0.46
48 | CCCC(=O)Nc1cccc(-c2cn3ccsc3n2)c1 | -1.1
49 | Cc1nnc(SCC(=O)Nn2cnnc2)s1 | 0.2
50 | Cc1cccc2nc(CNc3ccc(F)cc3)cn12 | -0.49

Row | Compound | z-score
51 | COCCCN(C(=O)Cn1ncc2c(=O)oc3ccc(C)cc3c21)C(C)c1ccncc1 (centres undefined) | -0.67
52 | COC(=O)C1=C(C)NC2=C(C(=O)c3ccccc32)C1c1ccc(-c2ccc(C(=O)O)cc2)o1 (centres undefined) | 0.76
53 | Cc1ccc(NC(=O)C2CCCN(S(=O)(=O)c3c(C)noc3C)C2)c(C)c1 (centres undefined) | -1.04
54 | CN(C)c1nc(N)nc(CSc2nnnn2-c2cccc3ccccc23)n1 | -0.13
55 | Cc1ccccc1-c1nc(CS(=O)(=O)CC(=O)N2CCc3ccccc3C2)c(C)o1 | -0.21
56 | CCOCC(=O)NCc1ccc2c(c1)cc(C)n2C | -0.69
57 | CCOc1ccccc1NC(=O)c1cc(S(=O)(=O)N2CCC3(CC2)OCCO3)ccc1F | -0.89
58 | CCc1nc2oc3ccccc3c(=O)c2c(=O)n1Cc1ccc(OC)cc1 | -0.51
59 | Nc1cc(OC(=O)c2ccccc2Br)nn1S(=O)(=O)c1ccccc1 | -6.2 (active)
60 | Cc1cccc(-n2c(N)cc(=O)nc2SC(C)C(=O)NC2CCCCC2)c1 (centres undefined) | -0.09
61 | CCCn1c(O)c(CN2CCCC(C)C2)c(C)c(C#N)c1=O (centres undefined) | -0.51
62 | Cc1ccc(C(C(=O)NC2CCCC2)N(Cc2ccco2)C(=O)CCC(=O)Nc2ccccn2)cc1 (centres undefined) | 0.98
63 | O=C(Nc1cccc(Cl)c1)OCc1ccccn1 | 0.46
64 | CCCOc1ccc2c3c(c(=O)oc2c1OCCC)CCC3 | -0.02
65 | CCOC(=O)C1CCCN(C(=O)Cn2ncc3c(=O)oc4ccc(C)cc4c32)C1 (centres undefined) | -0.8
66 | CC(C)CCNC(=O)CN(C(=O)Cn1nnc(-c2ccc(F)cc2)n1)C1CCCC1 | -0.44
67 | CC(=O)C1=C(O)C(=O)N(c2ccc(S(N)(=O)=O)cc2)C1c1ccccc1F (centres undefined) | -0.26
68 | CC1CCN(c2nc3c(c(=O)[nH]c(=O)n3C)n2CCCc2ccccc2)CC1 | -0.61
69 | COCCn1c(CN(Cc2ccccc2)Cc2ccccc2)nc2c1c(=O)n(C)c(=O)n2C | 0.73
70 | O=C(CCCN1C(=O)CSc2ncccc21)N1CCN(c2cccc(C(F)(F)F)c2)CC1 | 0.85
71 | CC(=O)N(Cc1cccs1)C1CCOC(C)(C)C1 (centres undefined) | 0.1
72 | Cn1c(=O)cc(OCCCC(=O)N2CCN(Cc3ccc4c(c3)OCO4)CC2)c2ccccc21 | -0.06
73 | CC(C)c1ccc(NS(=O)(=O)c2cn(C)c(=O)n(C)c2=O)cc1 | -1.04
74 | Cc1noc(C)c1S(=O)(=O)NCCc1ccc(S(N)(=O)=O)cc1 | -0.09
75 | CCOC(=O)C1CCN(C(=O)CC2C(=O)N(Cc3ccccc3)C(C)c3nc4ccccc4n32)CC1 (centres undefined) | -0.76

Row | Compound | z-score
76 | O=C(O)C1CC(=O)N(Cc2cccnc2)C1 (centres undefined) | -0.77
77 | Oc1ccc(Cl)cc1/C=N/c1nc2ccccc2[nH]1 | -0.26
78 | COc1ccc(-c2cn3ccsc3n2)cc1 | -7.48 (active)
79 | CCOC(=O)N1CCN(C(=O)c2ccc(S(=O)(=O)c3ccc(C)cc3)c(NC(C)=O)c2)CC1 | 0.25
80 | O=C(O)Cc1ccc(NC(=O)C2CCCCC2C(=O)O)cc1 (centres undefined) | 0.69
81 | COc1ccc(/C(O)=C2/C(=O)C(=O)N(c3nc(C)c(C)s3)C2c2ccco2)cc1 (centres undefined) | -0.46
82 | COc1ccc2c(Cl)c(-c3nnco3)sc2c1 | -0.13
83 | COc1cccc(-c2nc(S(=O)(=O)c3ccccc3)c(N3CCOCC3)o2)c1 | -0.88
84 | CCC(C)(NC(=O)c1ccccn1)C(=O)NC1CCCCC1 (centres undefined) | 0.53
85 | O=C(O)C1CCN1C1CCCCC1 (centres undefined) | -0.3
86 | COc1cccc(-c2nn(C)c3sc(C(=O)N4CCN(c5ccccc5)CC4)cc23)c1 | -0.13
87 | O=c1[nH][nH]c(=O)c2cc(N3CCCC3)ccc12 | 0.92
88 | Cn1nc(-c2ccc(N3CCOCC3)c(NC(=O)c3ccccc3)c2)c2ccccc2c1=O | -0.07
89 | O=C(c1ccccc1)c1cccn1CC(=O)N1CCN(c2ccc(F)cc2)CC1 | -1.05
90 | O=C(Nc1ccc2c(c1)OCO2)C1CC(c2c(F)cccc2Cl)=NO1 (centres undefined) | 1.16
91 | Cc1oc(CC(C)C)c(CN2CCCC2)c1C(=O)O | 0.09
92 | CC(C)OCCCNC(=O)C1CC(=O)N(C2CCCCCCC2)C1 (centres undefined) | -1.25
93 | COc1ccc2oc(C)c(NC(C)=O)c2c1 | -0.59
94 | Cc1ccc(S(=O)(=O)n2nc(OC(=O)C(C)(C)C)cc2N)cc1 | 0.18
95 | CC(=O)N1CCN(C(=O)c2cccc(S(=O)(=O)Nc3ccc(C)cc3)c2)CC1 | -4.83 (active)
96 | CC(C)CNS(=O)(=O)c1ccc(OCC(=O)Nc2ccc3c(c2)OCO3)c(Cl)c1 | 0.53
97 | CC(NC(=O)CN1CCN(Cc2ccc(Cl)cc2)C1=O)c1ccc2c(c1)OCCO2 (centres undefined) | 0.67
98 | Cc1cc(=O)n2c3c(cccc13)CCC2 | -0.73
99 | O=C(Nc1ccccc1N1CCCCC1)c1ccc2nccnc2c1 | -0.92
